Test results taken from article PMC4336329 (PLoS ONE, 2015).
Among all 310,000 compounds or so, about 14,000 (4.5%) showed an effect of 50% or more. The effect is printed as a negative number. Many of the other results were omitted from the sample, so strong results are more common in it than they were.
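Further: peak tail current of the secondary pulse compared with the same well before compound.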

Each molecule was assayed against human ether-à-go-go-related gene (hERG) potassium channel (human, UniProt Q12809) (assay: primary screen, population patch clamp on CHO cells stably expressing hERG; higher = less effect of the substance).
Sequence of human ether-à-go-go-related gene (hERG) potassium channel (Q12809 whole entry, looked up): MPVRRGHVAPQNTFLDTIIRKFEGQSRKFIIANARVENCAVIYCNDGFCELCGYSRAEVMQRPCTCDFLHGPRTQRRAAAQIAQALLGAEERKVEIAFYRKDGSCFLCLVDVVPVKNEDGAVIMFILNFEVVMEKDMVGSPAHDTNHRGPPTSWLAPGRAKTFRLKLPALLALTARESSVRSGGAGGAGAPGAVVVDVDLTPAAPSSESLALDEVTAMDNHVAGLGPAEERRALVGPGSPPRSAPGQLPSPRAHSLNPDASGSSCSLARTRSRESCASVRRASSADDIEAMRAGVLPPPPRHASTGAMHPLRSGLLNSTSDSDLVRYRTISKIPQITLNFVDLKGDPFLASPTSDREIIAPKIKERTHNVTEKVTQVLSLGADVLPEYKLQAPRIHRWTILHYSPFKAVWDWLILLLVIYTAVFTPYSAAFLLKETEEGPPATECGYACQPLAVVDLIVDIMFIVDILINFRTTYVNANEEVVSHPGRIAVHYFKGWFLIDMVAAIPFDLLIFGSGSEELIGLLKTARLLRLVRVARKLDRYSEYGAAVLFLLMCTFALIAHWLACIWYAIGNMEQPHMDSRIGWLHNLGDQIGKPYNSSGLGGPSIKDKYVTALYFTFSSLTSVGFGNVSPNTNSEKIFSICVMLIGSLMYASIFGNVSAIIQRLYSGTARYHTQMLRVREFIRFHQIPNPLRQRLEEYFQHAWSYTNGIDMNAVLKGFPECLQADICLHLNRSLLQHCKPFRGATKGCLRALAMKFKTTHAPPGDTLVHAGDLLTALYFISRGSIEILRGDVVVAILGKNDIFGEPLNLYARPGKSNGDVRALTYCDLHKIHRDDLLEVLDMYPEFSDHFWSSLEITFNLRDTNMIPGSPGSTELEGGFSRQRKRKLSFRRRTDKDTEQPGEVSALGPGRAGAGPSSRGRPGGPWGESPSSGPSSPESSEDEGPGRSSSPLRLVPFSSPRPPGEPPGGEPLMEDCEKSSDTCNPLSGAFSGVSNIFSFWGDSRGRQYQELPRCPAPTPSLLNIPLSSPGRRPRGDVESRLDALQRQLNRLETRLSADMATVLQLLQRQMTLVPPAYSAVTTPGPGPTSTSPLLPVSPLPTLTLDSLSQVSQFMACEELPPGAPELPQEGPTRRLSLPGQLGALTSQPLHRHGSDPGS
In the case of `COCCNS(=O)(=O)c1ccc(SC)cc1`, the “hERG current change (%, negative = inhibition) at 10uM” value is reported as 10.2%. With `CCCc1ccc(C(C)NC(=S)NCc2ccc(F)cc2)cc1` (stereo not drawn) the “hERG current change (%, negative = inhibition) at 10uM” value was 18.6%. With `Cc1c(N=C/C=C2/N(C)c3ccccc3C2(C)C)c(=O)n(-c2ccccc2)n1C` the “hERG current change (%, negative = inhibition) at 10uM” value was -38.1%. In the case of `Cc1cc(-c2ccccc2)n(-c2cc(N/N=C/c3ccccc3O)ncn2)n1`, the “hERG current change (%, negative = inhibition) at 10uM” value is reported as -10.5%. For `O=C(NC1CCN(Cc2ccc(Cl)cc2)CC1)c1cn(-c2ccccc2)nc1-c1cccnc1`, the “hERG current change (%, negative = inhibition) at 10uM” value was -75.1%. `Cc1ccc(C(=O)Nc2cccc(C(=O)O)c2)cc1` was tested, and the “hERG current change (%, negative = inhibition) at 10uM” value was 14.4%. In the case of `Cc1ccccc1C(=O)N1CCN(c2ccc([N+](=O)[O-])c(N3CCOCC3)c2)CC1`, the “hERG current change (%, negative = inhibition) at 10uM” value is reported as -16.3%. For `CCOC(=O)C1CCCN(C(=O)c2cc(S(=O)(=O)N3CCCCC3)c[nH]2)C1` (stereo not drawn), the “hERG current change (%, negative = inhibition) at 10uM” value was 14.5%. `CN1CCN(C(=O)/C=C/c2ccccc2)CC1` was tested, and the “hERG current change (%, negative = inhibition) at 10uM” value was 4.5%. With `Cc1ccc(CNC(=O)C2CCCN(c3nn4c(=O)cc(C)nc4s3)C2)cc1` (stereo not drawn) the “hERG current change (%, negative = inhibition) at 10uM” value was -31.1%. `CC12CCC(=O)N1C(C(=O)N1CCN(S(=O)(=O)c3ccccc3F)CC1)CS2` (stereo not drawn) was tested, and the “hERG current change (%, negative = inhibition) at 10uM” value was -30.1%. For `CCOc1ccc(C(=O)Nn2cnnc2)cc1OCC`, the “hERG current change (%, negative = inhibition) at 10uM” value was -70.4%. `COc1ccc(CNC(=O)c2ccc(-c3ccccc3)cc2)cc1OC` was tested, and the “hERG current change (%, negative = inhibition) at 10uM” value was 0.777%. `O=C(c1ccc(Cl)cc1)C1CCN(C(=O)c2ccc(F)cc2)CC1` was tested, and the “hERG current change (%, negative = inhibition) at 10uM” value was -34.7%. For `CCCS(=O)(=O)N1CCCC(C(=O)NCCCN2CCN(c3ccccc3F)CC2)C1` (stereo not drawn), the “hERG current change (%, negative = inhibition) at 10uM” value was -21.1%. With `CC(=O)N1CCN(CCN=Cc2c(O)n(-c3ccc(F)cc3)c(=S)[nH]c2=O)CC1` the “hERG current change (%, negative = inhibition) at 10uM” value was 22.1%. `CC(C)C[C@@H](COc1ccccc1)N1CCN(CC(C)C)CCC1=O` was tested, and the “hERG current change (%, negative = inhibition) at 10uM” value was -48.5%. In the case of `COc1ccc2c(COC(=O)CC3Sc4ccccc4NC3=O)cc(=O)oc2c1` (stereo not drawn), the “hERG current change (%, negative = inhibition) at 10uM” value is reported as -44.1%. For `CN1CCN(c2ccccc2NC(=O)COc2ccc(Br)cc2)CC1`, the “hERG current change (%, negative = inhibition) at 10uM” value was -58%. `COc1ccc(C(CNC(=O)C(C)c2ccc3cc(OC)ccc3c2)N(C)C)cc1` (stereo not drawn) was tested, and the “hERG current change (%, negative = inhibition) at 10uM” value was -7.44%. In the case of `O=C(c1cc([N+](=O)[O-])ccc1N1CCOCC1)N1CCN(c2ccc([N+](=O)[O-])cc2)CC1`, the “hERG current change (%, negative = inhibition) at 10uM” value is reported as -79.8%. With `Cc1c(CCOC(=O)C2C3CC4CC(C3)CC2C4)sc[n+]1CC(=O)c1ccc(Br)cc1.[Br-]` (stereo not drawn) the “hERG current change (%, negative = inhibition) at 10uM” value was -31.4%. For `C(=C\c1ccccn1)/c1ccccn1`, the “hERG current change (%, negative = inhibition) at 10uM” value was 24.4%. In the case of `CCc1ccccc1NC(=O)Cn1nc(C(F)(F)F)c2c1CCC2`, the “hERG current change (%, negative = inhibition) at 10uM” value is reported as 7.74%. For `Nc1ccc(Cl)c(S(=O)(=O)Nc2ccc(Cl)cc2)c1`, the “hERG current change (%, negative = inhibition) at 10uM” value was 17.3%. `COCCCn1c(SCC(=O)NC2CCCCC2)nc2ccccc2c1=O` was tested, and the “hERG current change (%, negative = inhibition) at 10uM” value was -16.9%. For `CCCn1nnc(NC(=O)COc2ccc(C3CCCCC3)cc2)n1`, the “hERG current change (%, negative = inhibition) at 10uM” value was -31.1%. In the case of `Cc1ccccc1C(OCCN(C)C)C1CCCCC1.O=C(O)C(=O)O` (stereo not drawn), the “hERG current change (%, negative = inhibition) at 10uM” value is reported as -16.3%. For `CCN(CC)S(=O)(=O)c1cc(C(=O)Nc2cc(Cl)ccc2N2CCN(C)CC2)ccc1Cl`, the “hERG current change (%, negative = inhibition) at 10uM” value was -53.5%. `COc1cc(-c2[nH]ncc2CN2CCN(Cc3cccs3)CC2)cc(OC)c1OC` was tested, and the “hERG current change (%, negative = inhibition) at 10uM” value was -50.3%. In the case of `N#CC1=C(N)Oc2n[nH]c(-c3ccccn3)c2C1c1c(F)cccc1Cl` (stereo not drawn), the “hERG current change (%, negative = inhibition) at 10uM” value is reported as -3.23%. With `CCN(Cc1ccncc1)C(=O)c1ccc(C)o1` the “hERG current change (%, negative = inhibition) at 10uM” value was -0.494%. `O=C(NNC(=O)c1cccc2ccccc12)c1ccccc1O` was tested, and the “hERG current change (%, negative = inhibition) at 10uM” value was 4.19%. With `CCc1nc2ccc(C(=O)N3CCN(c4ccc([N+](=O)[O-])cc4)CC3)cc2nc1CC` the “hERG current change (%, negative = inhibition) at 10uM” value was -72.1%. In the case of `COc1ccc(CCNCC(=O)Nc2ccc(OC(F)F)cc2)cc1`, the “hERG current change (%, negative = inhibition) at 10uM” value is reported as -75.8%. With `CC[N+](CC)(CC(=O)Nc1c(C)cccc1C)Cc1ccccc1.O=C([O-])c1ccccc1` the “hERG current change (%, negative = inhibition) at 10uM” value was 14.7%. In the case of `O=C1NC(=O)C(CCc2ccncc2)(c2ccccc2)C(=O)N1`, the “hERG current change (%, negative = inhibition) at 10uM” value is reported as 5.76%. For `CCc1nc(NCCCN2CCOCC2)c2oc3ccccc3c2n1`, the “hERG current change (%, negative = inhibition) at 10uM” value was -26.6%. `O=C(O)c1ccc(NC(=O)C2(c3ccccc3)CCOCC2)cc1` was tested, and the “hERG current change (%, negative = inhibition) at 10uM” value was -5.57%. With `COC(=O)c1ccc(CSc2nnc(NC(=O)C3CCCO3)s2)cc1` (stereo not drawn) the “hERG current change (%, negative = inhibition) at 10uM” value was -23.5%. For `O=C(C1=C[C@@H](c2ccc(C(F)(F)F)cc2)C[C@@H](OCCCCO)O1)N1CCN(Cc2ccccc2)CC1`, the “hERG current change (%, negative = inhibition) at 10uM” value was -60.6%. For `Cc1ccc(Cn2c(Sc3nnc(C)s3)nc3c2c(=O)[nH]c(=O)n3C)cc1`, the “hERG current change (%, negative = inhibition) at 10uM” value was -46.8%. For `Cn1c2c(c(=O)c3ccccc31)CCC(C)(C)O2`, the “hERG current change (%, negative = inhibition) at 10uM” value was -3.57%. For `COc1cccc(-n2c(CN3CCN(C)CC3)nc3ccc([N+](=O)[O-])cc3c2=O)c1`, the “hERG current change (%, negative = inhibition) at 10uM” value was -33.1%. For `CCOC(=O)c1[nH]c2cc(OC)c(OC)cc2c1NC(=O)c1ccc2c(c1)OCO2`, the “hERG current change (%, negative = inhibition) at 10uM” value was -4.45%. With `CC(NC(=O)C1CCCN(C(=O)c2ccc(Cl)cc2)C1)c1cccc(C(F)(F)F)c1` (stereo not drawn) the “hERG current change (%, negative = inhibition) at 10uM” value was -51.2%. In the case of `c1ccc2oc(-c3[nH]ncc3CN(Cc3ccncc3)CC3CCCO3)cc2c1` (stereo not drawn), the “hERG current change (%, negative = inhibition) at 10uM” value is reported as -22.6%. With `Cc1ccc2sc(N3CCN(C(=O)c4ccc([N+](=O)[O-])o4)CC3)nc2c1C` the “hERG current change (%, negative = inhibition) at 10uM” value was 3.89%. `C/C(=N/NC(=O)c1ccc(Br)o1)C(C)C` was tested, and the “hERG current change (%, negative = inhibition) at 10uM” value was -1.43%. With `Cc1c(/C(O)=C2/C(=O)C(=O)N(CCN3CCOCC3)C2c2cccs2)cnn1-c1ccccc1` (stereo not drawn) the “hERG current change (%, negative = inhibition) at 10uM” value was 13.6%. With `CCN(CC)S(=O)(=O)c1cc(C)c(C)cc1OCC(=O)NC1CCCC1` the “hERG current change (%, negative = inhibition) at 10uM” value was -23.1%. In the case of `O=C(Nc1ccc2c(c1)OCO2)N1CCN(c2ccc(F)cc2)CC1`, the “hERG current change (%, negative = inhibition) at 10uM” value is reported as -28%. With `Cc1ccc(S(=O)(=O)N2CCN(C(=O)CCC(=O)NCc3ccc(F)cc3)CC2)cc1` the “hERG current change (%, negative = inhibition) at 10uM” value was -24%. In the case of `Cc1ccc2c(c1)c1c(n2C)C(C(N)=O)CCC1` (stereo not drawn), the “hERG current change (%, negative = inhibition) at 10uM” value is reported as -19.5%. In the case of `COCc1ccc(CN2CCC(C(=O)Nc3cccc(-c4cscn4)c3)CC2)o1`, the “hERG current change (%, negative = inhibition) at 10uM” value is reported as -18.9%. `Cc1ccc(-c2nn3c(C)nnc3c3ccccc23)cc1S(=O)(=O)N1CCN(CCO)CC1` was tested, and the “hERG current change (%, negative = inhibition) at 10uM” value was -74.5%. For `O=C(CN1C(=O)S/C(=C\c2ccc(O)c([N+](=O)[O-])c2)C1=O)Nc1ccc(N2CCOCC2)cc1`, the “hERG current change (%, negative = inhibition) at 10uM” value was 12.2%.
